Laboratory results from PubChem BioAssay (NCI).
The panel holds about 83,000 compounds, 20% with a hit somewhere; the sample as a whole holds those more often.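 For each line, cells grew in 96-well plates with the test compound present at a single concentration for 48 hours.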 A number with no mark means an inactive call. Calls of active or inactive are those of the source.

System: NCI-H522 lung
Test: NCI-60 one-dose screen, 48 h (100 = growth as untreated, 0 = no growth, -100 = all killed)
Conditions: 10 µM unless noted
Method: Growth inhibition of the NCI-H522 human Non-Small Cell Lung tumor cell line is measured as a screen for anti-cancer activity. Cells are grown in 96 well plates and exposed to the test compound for 48 hours. Compounds are tested at a single concentration, which is 10^-5 M for most compounds. The reported endpoint is percent growth (GI% or GIPRCNT), where numbers from 0 - 100% represent growth inhibition, and numbers from -100% - 0 represent cell death. For example, a value of 40 represents 60% growth inhibition. A value of 0 means no net growth occurred over the course of the experiment. A value of -40 indicates 40% of cells at the beginning of the experiment died by the end of the experiment. A value of -100 means all cells are dead at the end of the experiment.
NCI-60 Human Tumor Cell Lines Screen was performed using the standard one-dose NCI protocol, which is described in more detail at https://dtp.cancer.gov/discovery_development/nci-60/default.htm.
Compounds with GIPRCNT values below 10 were considered active. Activity score was based on GIPRCNT using the following formula: […]
Score is 0 for GIPRCNT values of 100 or above, 50 for GIPRCNT values of 0, and 100 for GIPRCNT values of -100.

Compound	growth
O=c1[nH]c(Cc2nc3ccccc3s2)nc2cc(Br)ccc12	58.7%
COc1ccc(C/C(C)=C(/c2ccc(OCCN(C)C)cc2)c2ccc(OC(=O)NCc3ccccc3)cc2)cc1	50.4%
N#CC1=C(N)Oc2c(c(=O)[nH]c3ccc(Cl)cc23)C12C(=O)c1ccccc1C2=O	105%
NC(=O)c1ccc(-c2c3ccccc3cc3c2ccc2ccccc23)cc1	-20.6% (active)
CCCCCCCCCCCCCCCCCCOc1ccccc1CC(=O)OCC[N+](C)(C)C	2.19% (active)
CCOC(=O)c1cc2c(n1Cc1cc(OC)c(OC)c(OC)c1)-c1nc(N)sc1CCC2	7.85% (active)
C#Cc1c2c(c(OC)c3c1OCO3)[C@H]([C@H]1OC(=O)c3c1ccc(OC)c3OC)N(C)CC2	60.3%
O=C(N/N=C/c1ccc(Cl)cc1)c1[nH]c2ccc(Cl)cc2c1-c1ccccc1	-32% (active)
O=c1c2cccc3c(N4CCCC4)ccc(c32)c2nc3ccccc3n12	71.2%
CCOC(=O)c1nn(-c2ccc(S(N)(=O)=O)cc2)c2nc(C)cc(=O)n12	100%
O=C(Nc1ccc(Oc2cccc(F)c2)c(Cl)c1)c1cccnc1	36.2%
COc1ccc(Nc2nnc(-c3ccc(OC)c(OC)c3)o2)cc1	62.8%
CCCCCC(/C=N\NC(=S)N/N=C/C(=C/c1ccccc1)CCCCC)=C\c1ccccc1	40.4%
Cn1c(=O)c2nc(/C=C/c3ccccc3)c(=O)[nH]c2n(C)c1=S	102%
O=C(CSc1nnc(-c2cnccn2)n1-c1ccccc1)c1ccc(Cl)cc1	95.3%
CCOC(=O)C/C(=N\Nc1cc(=O)[nH]c2ccc(Br)cc12)C(=O)OCC	95.2%
CC(C)c1ccc(Cc2cnc(NC(=O)c3cc(Br)cs3)s2)cc1	-1.16% (active)
O=C1c2ccccc2-c2c1c1c(=O)[nH]c3ccccc3c1n2Cc1ccccc1	35%
N#Cc1c(-c2ccccc2)cc(-c2ccc(Nc3nc(Nc4ccc(Cl)cc4)nc(Nc4ccc(Cl)cc4)n3)cc2)nc1N	80.7%
CCC(=O)Oc1ccc(-c2ccccc2)cc1Br	108%

Compound	growth
O=[N+]([O-])c1ccc(O)cc1Br	90.7%
CCCn1cc2c(=O)nc3sc(Cc4ccccc4)c(C)n3c2n1	75%
O=C1/C(=C/c2cn(-c3ccccc3)nc2-c2ccccc2)SC(=S)N1C1CCCCC1	91.5%
COc1cc(-c2cncn2-c2ccc(-c3nc4ccc(F)cc4s3)cc2)ccc1F	55.9%
O=C(CN1CCOCC1)Nc1nc(-c2cc3ccccc3oc2=O)cs1	98.7%
O=C(/C=C/c1cccs1)Nc1ncc(Cc2ccccc2F)s1	6.23% (active)
CC(=O)N1N=C(c2ccc(C(F)(F)F)c(F)c2)CC1c1[nH]c(C)c(C(=O)NCC(F)(F)F)c1C (stereo not given)	94.8%
COc1ccc2c(c1)CC[C@H](O)/C2=C/c1cc(OC)c(OC)c(OC)c1	-19.2% (active)
COc1cc2cc(NCc3cccc(Cl)c3)nc(C)c2cc1OC	18.3%
O=C(/C=C(/C=C/c1ccc2[nH]ccc2c1)OB(F)F)/C=C/c1ccc2[nH]ccc2c1	-68.5% (active)
C#CCNC(=O)[C@H](CC)[C@H]1CC[C@H](C)[C@H]([C@@H](C)[C@H](O)[C@H](C)C(=O)[C@H](CC)C2O[C@]3(C=CC(=O)[C@]4(CC[C@@](C)([C@H]5CC[C@](O)(CC)[C@H](C)O5)O4)O3)[C@H](C)C[C@@H]2C)O1 (stereo not given in full)	32.3%
Cc1ccc2c(n1)C(=O)C(Br)=C(CC(C)C)C2=O	67.7%
Cn1c(I)c(C#CCO[Si](C)(C)C(C)(C)C)c(=O)[nH]c1=O	74.2%
Cc1ccc2c(Cn3cc(CSc4nc5ccccc5o4)nn3)cc(=O)oc2c1	97.6%
CC(C)(Sc1cc(C(C)(C)C)c(OC(=O)CCCC(=O)O)c(C(C)(C)C)c1)Sc1cc(C(C)(C)C)c(OC(=O)CCCC(=O)O)c(C(C)(C)C)c1	37.8%
COc1ccc(/C=C(\C#N)n2nnc3cc(Cl)ccc32)cc1	-15.7% (active)
N#Cc1nc(-c2ccccc2)oc1S(=O)(=O)N1CCN(c2ccccc2)CC1	58.6%
COc1ccc(Cc2cnc(NC(=O)c3cc(C)oc3C)s2)cc1	14.4%
Fc1cccc(Oc2ccc(Nc3ncnc4ccc(OCCCN5CCOCC5)cc34)cc2Cl)c1	43.8%
CC1=C([Se]CC(OC(=O)CC[Se]c2ccccc2)C(=O)NC(C)(C)C)C(=O)c2ccccc2C1=O (stereo not given)	-38.7% (active)
